An excerpt weighted towards active compounds, which were near 3.9% of everything screened.
3CLpro inhibitor – SARS-CoV 3CLpro protease inhibitors, primary screen, biochemical, quenched FRET | recombinant SARS-CoV 3CLpro, quenched FRET peptide cleavage | inhibition, % at 6 µM | hit rate 0.14% among 290,000; in the data active = inhibition above about 12%
BH1578 lux ind – inducers of Vibrio cholerae quorum light production without autoinducers, primary screen, BH1578 luxS cqsA deficient, single point | V. cholerae BH1578 lux reporter, luminescence, 6 h | activation, % at 18.7 µM | hit rate 0.16% among 350,000 | AID 588436, 2011; in the data active = activation mostly above about 9.7%, no sharp cut-off
GDH-TPI counter – GDH-TPI coupling enzyme inhibitors, primary screen, artefact control for M. tuberculosis FBA inhibitor project, biochemical, absorbance, full deck; GDH-TPI coupled enzyme counterscreen, NADH absorbance; inhibition, % at 4.8 µM; hit rate 1.2% among 360,000; AID 588335, 2011; in the data active = inhibition above about 30%;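 note: 0% = DMSO wells and 100% = wells lacking the enzyme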
Mtb FBA inh – Mtb FBA enzyme inhibitors, primary screen, biochemical, fluorescence, strain H37Rv. Fructose-bisphosphate aldolase (Mycobacterium tuberculosis (strain ATCC 25618 / H37Rv)), …. purified M. tuberculosis FBA, fluorescence read-out. inhibition, % at 1 µM. hit rate 2.3% among 360,000; in the data active = inhibition above about 27%;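 note: 0% = vehicle and 100% = reference inhibitor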
Target sequence (P9WQA3 whole entry, looked up): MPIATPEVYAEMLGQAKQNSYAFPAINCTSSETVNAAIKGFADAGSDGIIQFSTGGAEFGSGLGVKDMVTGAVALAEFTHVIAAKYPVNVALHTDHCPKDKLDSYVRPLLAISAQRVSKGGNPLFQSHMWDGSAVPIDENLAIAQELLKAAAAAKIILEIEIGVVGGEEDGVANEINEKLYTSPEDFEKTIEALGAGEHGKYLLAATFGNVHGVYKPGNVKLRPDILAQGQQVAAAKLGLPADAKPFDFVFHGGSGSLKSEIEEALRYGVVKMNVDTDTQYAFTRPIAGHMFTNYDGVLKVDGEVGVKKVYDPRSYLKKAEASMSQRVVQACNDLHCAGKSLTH
PrPC surface inh – inhibitors of human cell surface prion protein PrPC, primary screen, cell-based, TR-FRET. AID 720596, 2013. inhibition, % at 13.8 µM. Major prion protein (Homo sapiens), P04156. TR-FRET read-out. hit rate 0.43% among 370,000; in the data active = inhibition above about 24%; note: 0% = median of the test wells and 100% = reference compound wells
* = called active by the depositor.

`CC1(C)Oc2cc3oc(-c4cc(O)cc(O)c4)cc3cc2CC1O` (stereo not drawn) gave BH1578 lux ind -0.4, GDH-TPI counter 29.4, Mtb FBA inh 89.0* and PrPC surface inh -9.5.
O=C(Cn1nc(-c2ccccc2)ccc1=O)Nc1ccc(N2CCN(C(=O)c3cccs3)CC2)cc1 was read as 3CLpro inhibitor -2.3, BH1578 lux ind -0.4, GDH-TPI counter 4.0, Mtb FBA inh 1.1 and PrPC surface inh -11.9.
COc1cc(OC)cc(-c2c(-c3ccc(C(C)=O)cc3)c3cc(-c4cccc5[nH]ccc45)ccc3n2C)c1 was read as BH1578 lux ind 3.9, GDH-TPI counter 36.2*, Mtb FBA inh 12.5 and PrPC surface inh 8.5.
Screening CCN(C(C)=O)c1cnc(C=NNC(N)=S)c2ccccc12 returned BH1578 lux ind -1.1, GDH-TPI counter 34.4*, Mtb FBA inh 1.8 and PrPC surface inh 9.8.
For Cc1cc(OCC(=O)N2CCC(C(=O)O)(c3ccccc3)CC2)c2c(C)c(C)c(=O)oc2c1 the results were 3CLpro inhibitor 3.9, BH1578 lux ind 0.4, GDH-TPI counter -1.0, Mtb FBA inh 64.0* and PrPC surface inh -8.3.
For Fc1ccccc1-c1nc2ncccc2o1 the results were 3CLpro inhibitor 4.0, BH1578 lux ind -0.3, GDH-TPI counter -3.1, Mtb FBA inh 6.3 and PrPC surface inh -2.1.
For CCn1c(N)nc2ccccc21 the results were 3CLpro inhibitor 0.5, BH1578 lux ind 2.6, GDH-TPI counter -5.8, Mtb FBA inh 1.8 and PrPC surface inh 4.3.
Screening O=C(/C=C/c1ccccc1O)c1ccco1 returned 3CLpro inhibitor -2.5, BH1578 lux ind inactive, GDH-TPI counter 33.1*, Mtb FBA inh -3.5 and PrPC surface inh -3.1.
`COc1ccc(/C=N/Nc2nc3ccccc3c(=O)n2-c2ccccc2)cc1OC` gave 3CLpro inhibitor -1.5, BH1578 lux ind inactive, GDH-TPI counter 60.3*, Mtb FBA inh -2.7 and PrPC surface inh -2.6.
`CCOC(=O)C1CCN(C2=C(NS(=O)(=O)c3ccc(Cl)cc3)C(=O)c3ccccc3C2=O)CC1` gave 3CLpro inhibitor 0.7, BH1578 lux ind inactive, GDH-TPI counter 0.3, Mtb FBA inh 129.0* and PrPC surface inh -57.5.
For Cn1c(=O)c2cc(NC(=O)NCCc3ccccc3)ccc2n1Cc1ccc(F)cc1 the results were BH1578 lux ind 0.3, GDH-TPI counter -5.8, Mtb FBA inh 185.6* and PrPC surface inh 14.1.
O=C(NCc1ccc(N2CCCC2=O)cc1)c1cc(COc2c(F)cccc2F)on1 was read as 3CLpro inhibitor 1.6, BH1578 lux ind 0.6, GDH-TPI counter 1.4, Mtb FBA inh 1.2 and PrPC surface inh 8.6.
For CCOc1cc(OCC)cc(C(=O)N2CCC[C@@H]2C(=O)N2CCC[C@H]2C(=O)NCc2ccncc2)c1 the results were PrPC surface inh 4.8.
For CC(=O)c1csc(COc2ccc(Cl)cc2)n1 the results were 3CLpro inhibitor -3.8, BH1578 lux ind inactive, GDH-TPI counter -0.4, Mtb FBA inh 1.0 and PrPC surface inh 3.3.
Screening C=CCn1c(O)c(CN2CCN(Cc3ccccc3)CC2)c(C)c(C#N)c1=O returned 3CLpro inhibitor 6.7, BH1578 lux ind 16.7*, GDH-TPI counter 9.2, Mtb FBA inh 7.2 and PrPC surface inh 1.7.
Cc1ccc(C(O)c2ncc(-c3ccc(F)cc3)[nH]2)c(C)c1 (stereo not drawn) was read as BH1578 lux ind -3.3, GDH-TPI counter -1.8, Mtb FBA inh -0.9 and PrPC surface inh -1.1.
`CS(=O)(=O)Nc1ccc(C(=O)Nc2ccc(S(=O)(=O)Nc3nccs3)cc2)cc1` gave 3CLpro inhibitor 1.4, BH1578 lux ind 3.6, GDH-TPI counter 10.4, Mtb FBA inh -0.8 and PrPC surface inh -1.1.
Screening C/C(=N\NC(=S)NCc1ccccc1)c1ccc(Cl)s1 returned 3CLpro inhibitor 2.1, BH1578 lux ind inactive, GDH-TPI counter 8.8, Mtb FBA inh 2.9 and PrPC surface inh -6.0.
`FC(F)(F)c1ccccc1NC(=S)N/N=C1\CC2CC=CC12` (stereo not drawn) gave 3CLpro inhibitor -0.8, BH1578 lux ind -0.9, GDH-TPI counter -8.4, Mtb FBA inh -0.4 and PrPC surface inh 9.6.
Screening Cc1ccc2[nH]c3c(=O)n(N)c(=O)[nH]c3c2c1 returned 3CLpro inhibitor -2.7, BH1578 lux ind inactive, GDH-TPI counter 10.3, Mtb FBA inh 119.2* and PrPC surface inh 2.5.
